Compound activity from PubChem BioAssay.
bovine MsrA act: activates bovine MsrA enzyme | activation, % at 10.6 µM | 0.3% of 360,000 active | purified bovine MsrA, absorbance read-out; in the data active means activation above about 7.5%;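 further: 0% = vehicle and 100% = reference activator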
14-3-3 Bad inh: disrupts binding of bovine 14-3-3 zeta to phospho-Bad peptide; P63103; TR-FRET 14-3-3zeta/Dy647-pBad peptide displacement, 1 h; inhibition, % at 21.7 µM; 0.71% of 220,000 active;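 active means inhibition above about 70%, limit read from the data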;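 further: 0% = full 14-3-3 plus peptide FRET controls and 100% = background without 14-3-3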
Target sequence (P63103 whole entry, looked up): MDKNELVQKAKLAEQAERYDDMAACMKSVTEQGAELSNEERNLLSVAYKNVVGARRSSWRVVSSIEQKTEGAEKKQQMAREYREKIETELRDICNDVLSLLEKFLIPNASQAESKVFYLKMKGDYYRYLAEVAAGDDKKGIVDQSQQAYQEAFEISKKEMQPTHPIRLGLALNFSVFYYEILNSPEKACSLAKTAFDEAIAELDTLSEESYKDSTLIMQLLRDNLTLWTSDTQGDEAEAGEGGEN
pCIP destab: compounds decreasing mouse p/CIP protein stability; Q05BA5; AID 1984; F442A p/CIP-EGFP cells, EGFP fluorescence, 16 h; decrease of EGFP signal, % at 10 µM; 0.01% of 290,000 active;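 active means EGFP signal decrease of at least 30% at 10 µM or well 3 SD below plate mean, unless failing retest; inactive means the rest, including hits failing retest or dose response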
MsrA inh: bovine MsrA inhibition. purified bovine MsrA, absorbance read-out. inhibition, % at 15.5 µM. 0.75% of 360,000 active. AID 651718; in the data active means inhibition above about 4.5%;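 further: 0% = vehicle wells with enzyme and 100% = reference inhibitor wells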
* hit, by the source's call; x = no result given; ! = a repeat was not active; [ ] = remark or other dose. This is a sample that favours compounds with a hit; in the whole collection about 1.4% have one here.

SMILES | bovine MsrA act | 14-3-3 Bad inh | pCIP destab | MsrA inh
CC(C)CC(c1nnnn1Cc1ccccc1)N1CCN(C(=O)c2ccco2)CC1 (stereo not drawn) | -2 | 86* | -4 | 2
CS(=O)(=O)c1ccc2nc(NC(=O)c3ccc(Cn4cc(Br)cn4)o3)sc2c1 | -7 | x | 10 | 5.4*
COc1ccccc1NC(=O)N1CCCC1C(=O)Nc1nnc(C(C)C)s1 (stereo not drawn) | -2 | 78*[fluorescence artefact?] | -4 | 0
CSc1nc(SCC(=O)O)c2sc3nc(-c4ccccc4)c4c(c3c2n1)CCC4 | 0 | 87* | -12 | -1
C[C@@H]1ON(C)[C@H]2C[C@H]3c4[nH]c5cccc(Br)c5c4CCN3C(=O)[C@@H]12 | x | x | x | 0
CC1CCC(C(C)C)C(OCC(O)CN2CCN(Cc3ccccc3)CC2)C1 (stereo not drawn) | -3 | 74* | -22 | 0
CC(NCC1COc2ccccc2O1)C1COc2ccccc2O1 (stereo not drawn) | 0 | x | 14 | 1
COc1cccc(C(=O)N[C@H](C(=O)N2CCC[C@H]2C(=O)NCCc2ccccc2Cl)C(C)C)c1 | x | x | x | 0
Cc1nc(NC(=O)c2ccccc2)sc1-c1csc(Nc2ccc(Cl)cc2Cl)n1 | x | 76*[fluorescence artefact?] | -11 | x
N#Cc1ccc(S(=O)(=O)N2CCN(Cc3cccs3)CC2)cc1 | -3 | x | x | 0
CCOc1ccccc1N1CCN(Cc2ccc(Br)s2)CC1 | 5 | 76* | -5 | 0
Cc1ccc(C2(c3noc(CN4CCOCC4)n3)CCCC2)cc1 | -6 | -8 | 11 | -1
CCOC(=O)Nc1ccc2c(c1)N(C(=O)CCN1CCN3CCCC3C1)c1ccccc1CC2 (stereo not drawn) | 4 | 62 | 8 | 0
O=Cc1ccc(-c2cccc([N+](=O)[O-])c2)o1 | -6 | 17 | 6 | 2
O=S1(=O)N=C(N(CCO)/N=C/c2ccc(Cl)cc2)c2ccccc21 | 0 | x | -3 | 0
O=[N+]([O-])c1ccc(Oc2cccnc2)c([N+](=O)[O-])c1 | 0 | x | x | 4.5*
CCOC(=O)C1CCN(Cc2ccc(F)cc2F)CC1 | 4 | 76* | 3 | 1
COc1ccc(Nc2nc3c(C)cccc3cc2C#N)cc1 | -12 | -7 | 0 | 4
COc1ccccc1-c1cccc2c3c([nH]c12)[C@@H]1C[C@H]2[C@@H](C(=O)N1CC3)[C@H](C)ON2C | x | x | x | 0
NC(N)=NS(=O)(=O)c1ccc(NC(=S)NC(=O)c2sc3ccccc3c2Cl)cc1 | -5 | 76* | -18 | 1
Cc1nc(NC(=O)c2ccccc2)sc1-c1csc(Nc2ccc(F)cc2)n1 | x | 55 | -25 | x
CCN1CCN(C(=S)NCCc2ccccc2)CC1 | -10 | 85* | -10 | -1
CCOC(=O)CCNC(C)C1COc2ccccc2O1 (stereo not drawn) | -9 | 76* | -17 | 0
Cc1cc(NS(=O)(=O)c2ccc(NC(=O)c3cnc4sccn4c3=O)cc2)nc(C)n1 | -5 | 20 | 3 | 1
N=C1C(c2nc(-c3ccc(Cl)cc3)cs2)=C(O)CN1NC(=O)c1ccc(O)cc1 | -6 | 77* | -7 | 1
SMILES | bovine MsrA act | 14-3-3 Bad inh | pCIP destab | MsrA inh
CCOC(=O)C1CCCCN1Cc1cccc(F)c1 (stereo not drawn) | -4 | 71* | -8 | 0
O=C1C(Cl)=C(NCCN2CCCCC2)C(=O)c2ccccc21 | 18* | -16 | x | x
CC1CC(=O)C2=C(C1)Nc1ccccc1N(C(=O)COc1ccccc1)C2c1ccco1 (stereo not drawn) | -8 | 14 | 3 | 3
CCN(C(=O)c1cccs1)c1nnc(-c2ccncc2)s1 | -7 | 9 | 3 | 2
O=C(Nc1ccc(-c2nc3cc(NC(=O)c4cccs4)ccc3o2)cc1)c1cccs1 | -1 | 74*[fluorescence artefact?] | -21 | 0
COc1cc(/C(C)=N/NC(=O)c2ccc(CSc3nncn3C)cc2)cc(OC)c1OC | 3 | 2 | 3 | 1
COc1ccccc1N1CCN(C(=O)CCC(=O)Nc2nnc(C(C)C)s2)CC1 | -3 | x | -1 | 0
CC(C)c1nc2c(c(=O)n(C)c(=O)n2C)n1C | 0 | -2 | -3 | 1
COc1ccc(N/C(=N\c2nc(C)cc(C)n2)NC(=O)C(C)C)cc1OC | -4 | 76* | -5 | 0
CC1=CC(=O)c2c(O)ccc(O)c2C1=O | x | 91* | -7 | x
CCOc1c(C)cc(-c2ncccc2O)cc1C | -2 | 75*! | -4 | 2
O=c1c2ccccc2nc2c3ccccc3cnn12 | -6 | 80* | -12 | 3
Cc1ccc(Nc2ncnc3c2oc2ccccc23)cc1 | -3 | 72* | -1 | 0
COc1ccc(Nc2nc(C)c3ccccc3n2)cc1 | -1 | 93* | -7 | 0
CCN1CCCC1CNCc1cccc(OC)c1OCc1ccc(F)cc1 (stereo not drawn) | -1 | 77* | -7 | -2
O=C1CCC(=O)N1CN(C(=O)c1ccco1)c1ccc(Cl)c(Cl)c1 | -9 | -5 | 8 | -1
CCCCN(C)C(=O)C1CCN(CCCc2ccccc2)CC1 | -4 | 80* | -8 | 1
CCOC(=O)c1ccccc1NC(=O)CN(c1ccccc1OC)S(C)(=O)=O | -2 | -8 | -1 | -1
Cc1ccccc1Nc1nc(-c2sc(NC(=O)c3cccc(Cl)c3)nc2C)cs1 | x | 44 | -15 | x
CCOC(=O)C1=C(c2ccccc2)NC(=O)NC1c1cc(Cl)c(O)c(OC)c1 (stereo not drawn) | 0 | 4 | -2 | 1
COc1ccc(N=Cc2c(O)n(-c3cccc(C)n3)c(=O)c3ccccc23)cc1 | -7 | 2 | 13 | 1
CCOc1ccccc1N1CCN(C/C=C/c2ccc(N(C)C)cc2)CC1 | -1 | 78*[fluorescence artefact?] | -10 | 1
N/C(=N\N=C\c1cccs1)SC1CC(=O)N(c2cccc([N+](=O)[O-])c2)C1=O (stereo not drawn) | -1 | 82* | 9 | 3
O=C(Nc1ccc(Nc2ccncc2)cc1)c1ccc(Nc2ccnc3ccc([N+](=O)[O-])cc23)cc1[N+](=O)[O-] | -2 | 77* | -9 | 2
O=C(N/N=C/c1ccc(OC(=O)c2cccs2)cc1)c1cccc(F)c1 | -3 | 72* | 2 | x
SMILES | bovine MsrA act | 14-3-3 Bad inh | pCIP destab | MsrA inh
CC(C)(C)C(=O)Nc1ccccc1C(=O)OCC(=O)c1ccc2c(c1)OCCO2 | -4 | -4 | -10 | 0
COc1cccc(CC2(CO)CCN(Cc3ccc4cccc(F)c4n3)CC2)c1 | -3 | 90* | -10 | 0
COc1ccc(Nc2nc(=O)c3cc([N+](=O)[O-])ccc3s2)cc1 | -3 | 82* | -8 | -1
O=c1/c(=C/c2ccccn2)sc2nc3ccccc3n12 | -5 | 16 | -40 | 1
COc1cc(C(=O)Nc2cccc(S(=O)(=O)N3CCCC3)c2)c([N+](=O)[O-])cc1OC | -2 | x | x | 4.6*
COc1cc(CN2CCC(C(=O)N3CCCC(C)C3)CC2)cc(Br)c1O (stereo not drawn) | 6 | 79* | -19 | -1
CC(C)(C)c1ccc(C#C[C@@H]2C=C[C@@H](O)[C@@H](COC(=O)NCc3ccccc3)O2)cc1 | x | x | x | 0
O=C(O)c1ccc(N/N=C/c2ccnc3ccccc23)cc1 | 2 | -1 | -2 | 0
COc1cc(OC)c(-c2sc(Nc3ccccc3)n[n+]2-c2ccc(F)cc2)cc1OC | -11 | x | -9 | 4.6*
Clc1nc2c(-c3ccccc3)nnn2c2ccccc12 | -2 | 1 | -7 | 1
CC(=O)N1C(C)(C)CC(=NOC(=O)c2ccccc2)CC1(C)C | 1 | 92* | 5 | 0
Cc1cccc(NC2=CC(=O)OC(C)C2)c1 (stereo not drawn) | -1 | 81* | 3 | 0
CCOC(=O)c1c(CN2CCCCC2)oc2ccc(OC)cc12 | -2 | 35 | -12 | 0
